Most compounds without a hit are left out; they make up all but 4.1% or so of the library.
MBD2 inh – inhibitors of MBD2 binding to methylated DNA, primary screen, biochemical, TR-FRET, DNA-binding domain, human; Methyl-CpG-binding domain protein 2 (Homo sapiens), Q9UBB5; MBD2 binding to methylated oligonucleotide; inhibition, % at 4.4 µM; actives 0.31% (n = 370,000); AID 686964, 2013; in the data active = inhibition above about 13%
UHRF1 MBD2 ctr – UHRF1 methylated DNA binding inhibitors, primary screen, counter-screen for MBD2 inhibitor project, biochemical, TR-FRET, human UHRF1, single concentration | E3 ubiquitin-protein ligase UHRF1 (Homo sapiens), Q96T88 | UHRF1 binding to methylated oligo | inhibition, % at 4.4 µM | actives 0.75% (n = 370,000); in the data active = inhibition above about 21%;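 also: UHRF1 SRA domain binding a hemimethylated CpG hairpin DNA probe; 0% = median of test compound wells and 100% = reference inhibitor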
LEDGF integ inh – blockers of LEDGF/p75-dependent integrase strand transfer – biochemical, TR-FRET, high throughput, primary screen. HIV-1 integrase (with human LEDGF/p75). TR-FRET IN-LEDGF/p75 DNA integration, Eu/Cy5. inhibition, % at 3.7 µM. actives 0.64% (n = 370,000). AID 743269, 2014;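 active = inhibition above the screen-wide mean plus 3 SD, cut at about 13% in these data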;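 also: signal is the Cy5 over europium emission ratio at 671 and 618 nm; 0% = plate median of compound wells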
PRMT1 inh – PRMT1 methyltransferase inhibitors, primary screen, biochemical, fluorescence polarization. Protein arginine N-methyltransferase 1 (Homo sapiens), Q99873. recombinant PRMT1, activity-based probe fluorescence polarization. inhibition, % at 2.79 µM. actives 1.3% (n = 370,000);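 active = inhibition above about 21% made by adding two undisclosed values, limit read from the data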
Target sequence (Q99873 whole entry, looked up): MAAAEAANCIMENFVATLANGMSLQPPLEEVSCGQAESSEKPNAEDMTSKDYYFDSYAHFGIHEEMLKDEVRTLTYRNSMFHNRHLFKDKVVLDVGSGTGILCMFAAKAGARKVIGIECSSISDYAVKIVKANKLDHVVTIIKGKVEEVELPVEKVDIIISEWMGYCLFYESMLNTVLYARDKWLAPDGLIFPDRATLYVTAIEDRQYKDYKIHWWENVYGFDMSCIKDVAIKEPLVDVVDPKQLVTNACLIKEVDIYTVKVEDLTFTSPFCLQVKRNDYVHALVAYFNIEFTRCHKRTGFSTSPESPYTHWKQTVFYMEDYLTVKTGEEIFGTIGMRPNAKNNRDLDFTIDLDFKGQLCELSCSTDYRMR
ABHD5 PLIN5 PPI – ABHD5-PLIN5 interaction inhibitors, primary screen, cell lysate, split luciferase complementation, luminescence | Perilipin-5 (Homo sapiens) + 1-acylglycerol-3-phosphate O-acyltransferase ABHD5 (Homo … | Split G. princeps luciferase complementation, 4 h | inhibition, % at 4 µM | actives 0.78% (n = 360,000) | AID 602281, 2012;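 active = inhibition above the mean inhibition across every tested compound plus 3 SD, cut at about 22% in these data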;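 also: 0% = DMSO only wells and the 100% control is not disclosed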
rCAG binder – binders of r(CAG) RNA repeats, primary screen, biochemical, fluorescence; r(CAG) RNA repeat, TO-PRO-1 dye displacement fluorescence; inhibition, % at 3 µM; actives 1.3% (n = 370,000);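 active = inhibition above the plate cutoff, the mean of all test compounds on that plate plus 3 SD, cut at about 35% in these data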;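 also: 0% = DMSO alone and 100% = 100 µM mitoxantrone as full dye displacement; higher means more dye released from RNA so lower well fluorescence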
IN multimer up – HIV-1 IN multimer formation enhancers, counter-screen for LEDGF/p75 integration inhibitor project, biochemical, TR-FRET; shares compounds with LEDGF integ inh; TR-FRET HIV-1 integrase multimerization; activation, % at 7.7 µM; actives 17% (n = 2,000); AID 1053131, 2014; in the data active = activation above about 8.9%
TR-FRET interf – TR-FRET optical interference artefacts, confirmation, artefact control for LEDGF/p75-dependent integration inhibitor project, biochemical, HIV-1 IN multimerization. shares compounds with LEDGF integ inh. TR-FRET optical interference counterscreen. inhibition, % at 7.7 µM. 2,000 tested, under 10 active;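 active = inhibition above the mean over all tested compounds plus 3 SD, which no compound reached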;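 also: 0% = integrase with antibodies and DMSO and 100% = antibodies without integrase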
IN-LEDGF confirm – inhibitors of HIV-1 IN-LEDGF/p75 DNA integration, confirmation, biochemical, TR-FRET; shares compounds with LEDGF integ inh; TR-FRET LEDGF/p75-dependent HIV-1 integration; inhibition, % at 3.7 µM; actives 36% (n = 2,000); AID 1053136, 2014; in the data active = inhibition above about 14%
The depositor's hits bear a star; . = not tested or not shown.

SMILES	MBD2 inh	UHRF1 MBD2 ctr	LEDGF integ inh	PRMT1 inh	ABHD5 PLIN5 PPI	rCAG binder	IN multimer up	TR-FRET interf	IN-LEDGF confirm
CN(C)c1ccc(N2C(=O)CC(c3ccccc3)CC2=O)cc1	-4	0	1	3	-4	-3	.	.	.
CC(C)c1nnc(NC(=O)CCC2CCCCC2)s1	4	0	-5	2	-1	-1	.	.	.
O=c1cc(-c2ccccc2)[nH][nH]1	-5	-1	23*	0	-36	2	-2	8	3
Cc1ccccc1N=Cc1cc2c(cc1O)OC(N)=C(C#N)C2c1ccccc1 (centres undefined)	2	-3	19*	0	15	10	2	-10	35*
CC1CCN(C(=O)CCNS(=O)(=O)c2ccc(Br)cc2)CC1	-2	-1	45*	1	-10	3	-1	4	-4
O=C1/C(=C\c2ccc(Br)cc2)SC(=S)N1NS(=O)(=O)c1ccccc1	1	4	1	4	-6	6	.	.	.
O=C1/C(=C\c2cccc(O)c2)SC(=S)N1Cc1ccccc1	-3	0	-2	3	-5	25	.	.	.
O=C1C(Nc2cccc(O)c2)=C(N2CCCCC2)C(=O)c2ccccc21	-6	13	20*	16	-15	-9	-1	4	37*
C=CCN1C(=O)[C@@H](CC(=O)NCc2cccc3ccccc23)[C@]2(C(=O)OC)CCCCC=C12	2	-1	1	2	.	2	.	.	.
CC(C)c1ccc(NC(=O)OC2CCC23CCC(c2ccccc2)CC3)cc1 (centres undefined)	2	1	-1	4	.	.	.	.	.
Cc1ccccc1N=Cc1cccc(O)c1O	.	.	.	.	-12	.	.	.	.
Clc1cccc(-c2ccc(C=Nc3ccc(N4CCOCC4)cc3)o2)c1Cl	-5	-1	24*	0	-6	-2	4	-20	12
CC1(OC(=O)CCc2ccccc2)C(=O)C=C2C=C3CCCN3C=C2C1=O (centres undefined)	-3	7	20*	11	-6	19	1	-3	23*
Cc1nnc(SCC(=O)Nc2c(Cl)cccc2Cl)[nH]c1=O	6	0	0	14	-4	0	.	.	.
N#Cc1sc2nc3c(c(-c4ccco4)c2c1N)CCCC3	-2	-5	-2	1	1	3	.	.	.
COC(=O)C1=C(N)N(c2ccccc2C(F)(F)F)C2=C(C(=O)CCC2)C1c1ccc2c(c1)OCO2 (centres undefined)	1	-3	33*	0	-3	4	0	-1	-8
COc1ccc(NC(=O)CSCc2ccc(C#N)cc2)c(OC)c1	0	0	0	-5	8	-5	.	.	.
COc1ccc(CN2C(=O)c3cccnc3C2Nc2cc(Cl)ccc2OC)cc1 (centres undefined)	-8	0	15*	5	-2	2	-1	7	23*
Cc1ccc(N2C(=O)N(CC(=O)Nc3cccc(C)c3C)C(=O)C2C)cc1 (centres undefined)	-3	-1	15*	0	4	-4	0	-1	-6
CC1SC(=S)N(c2ccc(N(C)C)cc2)C1=O (centres undefined)	-9	0	20*	9	-33	4	1	-3	0
Nc1sc2c(c1C(=O)c1ccccc1)CCCC2	-1	1	4	12	-11	11	.	.	.
O=C(Nc1nc(Cc2ccccc2)c(Cc2ccccc2)n1Cc1ccccc1)c1ccccc1	1	-3	5	0	.	8	.	.	.
N#Cc1nc(-c2ccccc2F)oc1NCc1ccccc1	-1	2	14*	2	-13	0	0	-2	-4
CC1=CC(C)(C)N2C(=O)C(=Nc3ccc(O)cc3)c3cccc1c32	-23	-11	17*	20	9	11	19*	-68	45*
CCOC(=O)C1=C(C)N=c2s/c(=C/c3ccccc3)c(=O)n2C1c1ccc(OC)c(OC)c1 (centres undefined)	7	0	4	-1	-3	-1	.	.	.
SMILES	MBD2 inh	UHRF1 MBD2 ctr	LEDGF integ inh	PRMT1 inh	ABHD5 PLIN5 PPI	rCAG binder	IN multimer up	TR-FRET interf	IN-LEDGF confirm
Cc1ccccc1NC1=C/C(=N\S(=O)(=O)c2ccc(C(=O)O)cc2)c2ccccc2C1=O	-9	-1	40*	6	-16	32	0	-1	74*
C=CCN1C[C@H](COC(=O)c2cccc(C)c2)Oc2cccc(F)c2S1(=O)=O	-4	1	-2	-3	.	2	.	.	.
O=C(CSc1nc2ccccc2o1)N/N=C/c1ccc(O)c(O)c1	-3	4	17*	20	0	14	62*	-221	73*
CCOC(=O)c1c(C)oc2c1c(C=NCC1CCCO1)c(O)c1ccccc12 (centres undefined)	-5	9	17*	18	-21	6	1	-3	-1
CCN1CCc2c(sc(NC(=O)c3ccc(S(=O)(=O)N4CCCC4)cc3)c2C(=O)NC)C1	7	8	-3	-1	-2	-2	.	.	.
CC(C)C[C@@H](CN1CCC[C@H]1CN1C(=O)C(=O)NC[C@@H]1Cc1ccc(O)cc1)N1C[C@H](Cc2ccc(O)cc2)N(CCc2ccccc2)C(=O)C1=O	3	3	73*	1	-4	4	3	-16	-10
CCCC[C@@H]1C(=O)N2N=Cc3cscc3[C@H]2N2N=Cc3cscc3[C@@H]12	-1	0	-1	2	.	4	.	.	.
CCOC(=O)c1cnc2ccc(C)cc2c1NCCN1CCOCC1	-4	3	44*	-1	4	-9	1	-4	1
COc1cc(NC(=O)C2CCCN(S(=O)(=O)c3ccc(C)c(C)c3)C2)cc(OC)c1 (centres undefined)	3	3	1	-6	.	4	.	.	.

Compound activity: PubChem, The Scripps Research Institute Molecular Screening Center
